Data reported in PubChem BioAssay (NCATS).
Several values for one entry are separate records, joined by “and”; a condition that tells them apart may be missing. Equal entries are not always repeated. Records with an inconclusive call do not appear. Activity calls are given as the source filed them. Unless noted, the call rests on the fitted dose curve; in most records, active means well fitted curve in the direction sought with a large enough effect; inconclusive means small, poorly fitted or top-dose-only effect, or another doubt; inactive means no such curve, though single readings can be large; an effect the other way counts as inactive or inconclusive.

How the values were obtained:
[1] = AP1 Signaling Pathway (AID 357; active means well fitted curve in either direction with a large enough effect, not every such curve was filed as active;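 further: ME-180 reporter cells stimulated with EGF at its EC50 level; on the % scale 0 is the no-effect control and ±100 the full control effect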); conditions: ME-180 AP-1-bla reporter, EGF-induced, beta-lactamase ratio, 5 h; at 7.69 µM (top of the series) unless noted
Procedure, shortened: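 Read-out was the 460nm/530nm emission ratio (excitation 405nm) after CCF4 loading for 2.5 hours at room temperature. Cells carried an AP-1-driven beta-lactamase reporter, were stimulated with EC50 EGF plus compound for 5 hours, and AC50 values came from titrations.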

[2] = biological target: Cytochrome P450 1A2 (Homo sapiens) (UniProt P05177); test: p450-cyp1a2 (AID 410; calls by dose curve; further: potency means the concentration at half of the fitted maximal effect;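 on activity change, negative = inhibition: -100% = full effect of reference inhibitor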)
Chain of Cytochrome P450 1A2 (Homo sapiens) (P05177 whole entry, looked up): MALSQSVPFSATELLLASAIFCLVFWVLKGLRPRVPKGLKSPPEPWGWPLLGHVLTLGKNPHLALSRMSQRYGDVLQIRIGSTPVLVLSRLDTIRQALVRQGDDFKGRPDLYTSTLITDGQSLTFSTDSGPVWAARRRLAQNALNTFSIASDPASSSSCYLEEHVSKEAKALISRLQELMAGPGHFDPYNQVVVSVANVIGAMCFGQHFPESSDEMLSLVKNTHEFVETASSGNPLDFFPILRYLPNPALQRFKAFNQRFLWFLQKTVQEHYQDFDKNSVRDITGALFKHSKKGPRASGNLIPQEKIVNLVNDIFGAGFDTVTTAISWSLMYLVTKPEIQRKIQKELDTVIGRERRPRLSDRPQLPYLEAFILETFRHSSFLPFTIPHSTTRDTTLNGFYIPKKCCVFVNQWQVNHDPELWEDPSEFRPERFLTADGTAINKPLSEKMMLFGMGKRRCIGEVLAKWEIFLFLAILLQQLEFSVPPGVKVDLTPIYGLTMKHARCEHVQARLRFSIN
Procedure, shortened: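 Human CYP1A2 (20nM) demethylated Luciferin-ME at its Km (100uM) in 100mM KPO4. After 10 min compound preincubation, NADPH regeneration ran the reaction 60 min at room temperature. Luciferin was read by luminescence, normalized to 57 uM furafylline.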

[3] = NFAT Signaling Pathway (AID 444; active means well fitted curve in either direction with a large enough effect, not every such curve was filed as active;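 further: carbachol stimulus at about its EC50 of 1 µM final; on the % scale 0 is the no-effect control and ±100 the full control effect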); conditions: Jurkat NFAT-bla M1, carbachol, beta-lactamase ratio, 5 h; at 7.69 µM (top of the series) unless noted
Procedure, shortened: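 Jurkat cells carrying an NFAT-driven β-lactamase reporter and co-transfected muscarinic M1 receptor were treated with compound plus carbachol (1 uM final, an EC50 level) for 5 h at 37 °C. CCF4 loading followed for 1 h at RT; 460/530 nm ratio gave %activity.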

[4] = Stat Signaling Pathway (AID 446; active means well fitted curve in either direction with a large enough effect, not every such curve was filed as active;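 further: ME-180 cervical cancer cells given 40 pM IL-6 alongside compound; SIE-controlled beta-lactamase reporter measured as 460/530 nm FRET emission ratio; on the % scale 0 is the no-effect control and ±100 the full control effect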); conditions: ME-180 (cervical carcinoma) SIE beta-lactamase reporter, IL-6 stimulated, 5 h; at 7.69 µM (top of the series) unless noted
Procedure, shortened: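 IL-6/STAT signaling read in ME-180 cells via an SIE beta-lactamase reporter. Stimulus was 40 pM IL-6 (its AC50) for 5 hrs, so both activation and inhibition register.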

[5] = biological target: Mitogen-activated protein kinase 10 (Mus musculus) (UniProt Q61831); test: JNK3 AlphaScreen Assay (AID 530; active means well fitted curve in either direction with a large enough effect, not every such curve was filed as active;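 further: kinase came from lysate of stimulated human HepG2 cells; signal reports phosphorylation of biotinylated GST-cJun 1-79 at Ser73 with 10 µM ATP; on the % scale 0 is the no-effect control and ±100 the full control effect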)
Procedure, shortened: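 JNK3 came from HepG2 lysates pre-activated with IL-1beta and TNF-alpha and phosphorylated biotinylated GST-cJun (1-79) at 10 uM ATP, pH 7.6, room temperature. Compounds were titrated. AlphaScreen signal used anti-phospho-cJun (Ser73) antibody.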

[6] = biological target: 3',5'-cyclic-AMP phosphodiesterase 4B (Homo sapiens) (UniProt Q07343); test: qHTS Assay for Inhibitors of PDE-IV (AID 607; active means well fitted activation curve with a large enough effect in the main read-out, with a control signal flat, not every such curve was filed as active; further: % of control where 0% means no effect)
Chain of 3',5'-cyclic-AMP phosphodiesterase 4B (Homo sapiens) (Q07343 whole entry, looked up): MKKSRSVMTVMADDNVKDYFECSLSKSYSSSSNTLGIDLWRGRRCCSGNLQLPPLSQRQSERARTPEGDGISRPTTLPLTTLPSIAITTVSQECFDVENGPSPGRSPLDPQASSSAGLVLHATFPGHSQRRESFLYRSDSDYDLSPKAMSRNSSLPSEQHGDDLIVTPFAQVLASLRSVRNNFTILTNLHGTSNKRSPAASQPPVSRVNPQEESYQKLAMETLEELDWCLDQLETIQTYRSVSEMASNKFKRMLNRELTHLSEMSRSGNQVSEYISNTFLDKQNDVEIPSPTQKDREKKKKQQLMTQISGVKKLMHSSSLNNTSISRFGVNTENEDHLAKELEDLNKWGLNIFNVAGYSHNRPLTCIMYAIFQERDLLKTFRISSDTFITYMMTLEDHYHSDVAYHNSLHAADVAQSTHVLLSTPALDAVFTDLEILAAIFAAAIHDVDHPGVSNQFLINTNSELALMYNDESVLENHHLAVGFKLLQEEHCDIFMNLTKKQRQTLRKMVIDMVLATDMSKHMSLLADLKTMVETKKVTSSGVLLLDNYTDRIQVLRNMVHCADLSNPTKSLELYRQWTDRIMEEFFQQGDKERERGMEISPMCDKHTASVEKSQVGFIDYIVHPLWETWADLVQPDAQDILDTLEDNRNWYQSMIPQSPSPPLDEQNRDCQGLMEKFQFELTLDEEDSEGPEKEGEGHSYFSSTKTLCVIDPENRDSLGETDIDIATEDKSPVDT
Procedure, shortened: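 Live HEK293 cells with a modified cyclic nucleotide-gated (CNG) channel report intracellular cAMP via membrane-potential dye fluorescence (ex 535/em 590 nm). Endogenous PDE-IV was targeted. Compounds were tested at up to 22.9 uM final; RO 20-1724 100 uM served as control.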

[7] = biological target: Cytochrome P450 3A4 (Homo sapiens) (UniProt P08684); test: qHTS Assay for Activators of Cytochrome P450 3A4 (AID 885); further: nearly all actives have a fitted effect of over 65% in size
Procedure, shortened: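 Quantitative HTS format: compounds preincubated with 20nM human CYP3A4 and Luciferin-PPXE substrate at KM, reaction started by NADPH regeneration, stopped after 60 min, luciferase luminescence read 20 min later.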

[8] = biological target: Glucocorticoid receptor (Homo sapiens) (UniProt P04150); test: GR-GFP Redistribution (AID 450;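 active means compounds whose dose series gives a full or clear partial fitted curve of increased nuclear translocation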; further: potency means the concentration at half of the fitted maximal effect); conditions: U2OS GR-GFP nuclear translocation, laser cytometry, 2 h
Chain of Glucocorticoid receptor (Homo sapiens) (P04150 whole entry, looked up, the tested form may be a part): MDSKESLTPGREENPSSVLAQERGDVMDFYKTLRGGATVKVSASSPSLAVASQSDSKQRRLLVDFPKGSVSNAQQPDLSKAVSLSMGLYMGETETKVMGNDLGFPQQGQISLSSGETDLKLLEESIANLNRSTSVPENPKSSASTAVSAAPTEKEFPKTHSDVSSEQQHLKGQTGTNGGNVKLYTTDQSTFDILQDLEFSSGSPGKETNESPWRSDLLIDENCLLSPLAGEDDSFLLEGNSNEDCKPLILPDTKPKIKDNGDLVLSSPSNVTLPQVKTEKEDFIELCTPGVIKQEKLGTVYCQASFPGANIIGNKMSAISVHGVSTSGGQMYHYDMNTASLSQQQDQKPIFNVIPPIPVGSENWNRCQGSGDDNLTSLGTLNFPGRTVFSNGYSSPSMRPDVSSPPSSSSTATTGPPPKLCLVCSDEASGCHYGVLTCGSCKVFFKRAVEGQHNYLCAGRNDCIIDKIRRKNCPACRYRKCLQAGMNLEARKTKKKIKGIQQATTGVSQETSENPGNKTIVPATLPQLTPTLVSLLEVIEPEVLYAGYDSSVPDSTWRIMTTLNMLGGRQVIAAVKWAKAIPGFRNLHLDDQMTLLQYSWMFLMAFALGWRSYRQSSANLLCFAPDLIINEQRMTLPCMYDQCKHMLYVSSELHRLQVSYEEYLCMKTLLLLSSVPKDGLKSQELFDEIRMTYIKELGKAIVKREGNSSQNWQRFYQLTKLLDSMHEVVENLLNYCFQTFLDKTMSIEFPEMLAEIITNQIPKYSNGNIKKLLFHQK

[9] = biological target: Glucocorticoid receptor (Homo sapiens) (UniProt P04150); test: GR-EFC Redistribution (AID 451; calls by dose curve; further: potency means the concentration at half of the fitted maximal effect); conditions: CHO-K1 GR-EFC translocation, beta-gal luminescence, 2 h
Procedure, shortened: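 CHO-K1 cells stably expressing nuclear-localized β-gal enzyme acceptor and GR fused C-terminally to the enzyme donor fragment; ligand-driven nuclear translocation restores β-gal by complementation. Compounds titrated up to 46 uM final, 2 h at 37 °C; luminescence read.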

[10] = biological target: Cytochrome P450 2C9 (Homo sapiens) (UniProt P11712); test: qHTS Assay for Inhibitors and Substrates of Cytochrome P450 2C9 (AID 883); further: on the % scale 0 is the no-effect control and ±100 the full control effect; nearly all actives have a fitted effect of over 60% in size
Procedure, shortened: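 A luminogenic readout tracked human CYP2C9 (10nM) converting deoxyluciferin (100uM, at KM) in 25mM KPO4 during 60 min at 37C with regenerated NADPH. Values normalized to 57uM sulphaphenazole as complete inhibition.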

[11] = biological target: Cytochrome P450 2D6 (Homo sapiens) (UniProt P10635); test: qHTS Assay for Inhibitors and Substrates of Cytochrome P450 2D6 (AID 891);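 further: luciferin methyl ether substrate demethylated by CYP2D6 with NADPH regeneration; on the % scale 0 is the no-effect control and ±100 the full control effect; nearly all actives have a fitted effect of over 60% in size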
Chain of Cytochrome P450 2D6 (Homo sapiens) (P10635 whole entry, looked up): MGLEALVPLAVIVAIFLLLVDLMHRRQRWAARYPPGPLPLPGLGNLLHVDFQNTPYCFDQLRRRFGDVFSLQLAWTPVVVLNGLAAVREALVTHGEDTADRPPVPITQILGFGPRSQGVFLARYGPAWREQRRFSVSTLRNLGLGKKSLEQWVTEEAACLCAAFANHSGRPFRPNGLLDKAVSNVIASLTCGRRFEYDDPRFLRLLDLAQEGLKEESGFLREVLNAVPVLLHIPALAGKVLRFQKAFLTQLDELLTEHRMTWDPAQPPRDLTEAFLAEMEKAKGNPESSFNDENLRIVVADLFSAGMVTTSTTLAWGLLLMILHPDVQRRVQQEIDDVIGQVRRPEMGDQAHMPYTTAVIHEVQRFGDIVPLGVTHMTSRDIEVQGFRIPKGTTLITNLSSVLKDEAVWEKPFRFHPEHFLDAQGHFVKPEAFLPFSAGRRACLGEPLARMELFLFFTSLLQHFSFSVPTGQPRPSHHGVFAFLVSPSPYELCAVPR
Procedure, shortened: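 Human CYP2D6 (5 nM) with 30 uM Luciferin-ME EGE (at Km) in 100 mM KPO4, compound preincubated 10 min, then NADPH regeneration system for 60 min at room temperature. Luciferin read by luminescence; normalized to 1.43 uM quinidine.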

[12] = biological target: Guanine nucleotide-binding protein G(i) subunit alpha-1 (Homo sapiens) (UniProt P63096); test: qHTS Assay for Inhibitors of RGS12 GoLoco Motif Activity (Green Fluorophore) (AID 879);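 further: 0% = labeled peptide with Gαi1 and full inhibition = labeled peptide alone without protein; negative values mean loss of peptide binding seen as reduced polarization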
Chain of Guanine nucleotide-binding protein G(i) subunit alpha-1 (Homo sapiens) (P63096 whole entry, looked up): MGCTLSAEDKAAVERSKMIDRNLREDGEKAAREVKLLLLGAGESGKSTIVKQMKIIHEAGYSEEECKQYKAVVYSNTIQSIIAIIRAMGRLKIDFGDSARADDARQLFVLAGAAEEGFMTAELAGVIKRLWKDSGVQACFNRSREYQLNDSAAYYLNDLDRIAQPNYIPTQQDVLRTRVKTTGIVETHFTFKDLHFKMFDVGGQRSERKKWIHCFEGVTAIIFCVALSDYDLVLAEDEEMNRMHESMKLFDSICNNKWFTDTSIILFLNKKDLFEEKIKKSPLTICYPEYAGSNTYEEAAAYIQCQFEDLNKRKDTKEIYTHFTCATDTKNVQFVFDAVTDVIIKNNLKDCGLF
Procedure, shortened: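 Fluorescence polarization assay: 50 nM Gαi1 with 10 nM FITC-labeled RGS12 GoLoco peptide in 10 mM Tris pH 7.5, 150 mM NaCl, 0.1 mM GDP, 0.05% NP40, 10 min at room temperature with compound.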

[13] = qHTS Assay for Identification of Small Molecule Agonists for Thrombopoietin (TPO) Signaling Pathway (AID 917); further: on the % scale 0 is the no-effect control and ±100 the full control effect
Procedure, shortened: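 Activators of TPO signaling were sought in murine Ba/F3 cells transfected with the human receptor, using a luciferase gene driven by the Glycoprotein IIb promoter; 24-hr compound exposure at 37 C alongside 26 pM TPO, in IL-3-free medium.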

[14] = biological target: Pyruvate kinase (Leishmania mexicana) (UniProt Q27686); test: qHTS Validation Assay for Inhibitors of Leishmania Mexicana Pyruvate Kinase (AID 945);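 further: 0% = DMSO only neutral control wells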
Chain of Pyruvate kinase (Leishmania mexicana) (Q27686 2-499 E452W): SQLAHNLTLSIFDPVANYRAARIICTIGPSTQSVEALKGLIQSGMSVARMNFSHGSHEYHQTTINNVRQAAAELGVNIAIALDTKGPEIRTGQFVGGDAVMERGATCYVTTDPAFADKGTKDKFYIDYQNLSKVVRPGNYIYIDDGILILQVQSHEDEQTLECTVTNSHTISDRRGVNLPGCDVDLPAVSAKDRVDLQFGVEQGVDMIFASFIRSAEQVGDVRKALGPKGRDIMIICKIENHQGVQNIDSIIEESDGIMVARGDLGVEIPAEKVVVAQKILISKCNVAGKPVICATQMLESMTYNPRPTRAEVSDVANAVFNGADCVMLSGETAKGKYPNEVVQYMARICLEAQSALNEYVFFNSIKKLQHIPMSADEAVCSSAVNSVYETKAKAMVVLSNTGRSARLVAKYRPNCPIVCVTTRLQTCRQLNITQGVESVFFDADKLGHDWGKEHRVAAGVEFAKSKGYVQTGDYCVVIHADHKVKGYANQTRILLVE
Procedure, shortened: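 Mutant LmPYK (E451W), 0.2 nM, plus 0.5 mM PEP and 0.1 mM ADP in 50 mM imidazole pH 7.2 containing 0.01% Tween 20 and 0.05% BSA. Incubated 1 h at room temperature; luminescence via PKLight, normalized to DMSO.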

[15] = biological target: Pyruvate kinase PKM (Homo sapiens) (UniProt P14618); test: qHTS Assay for Activators of Human Muscle Pyruvate Kinase (AID 954; active means well fitted curve in the direction sought with a large enough effect, not every such curve was filed as active;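 further: 0% = uninhibited enzyme and -100% = no enzyme or full thiadiazolimine inhibition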)
Chain of Pyruvate kinase PKM (Homo sapiens) (P14618 whole entry, looked up): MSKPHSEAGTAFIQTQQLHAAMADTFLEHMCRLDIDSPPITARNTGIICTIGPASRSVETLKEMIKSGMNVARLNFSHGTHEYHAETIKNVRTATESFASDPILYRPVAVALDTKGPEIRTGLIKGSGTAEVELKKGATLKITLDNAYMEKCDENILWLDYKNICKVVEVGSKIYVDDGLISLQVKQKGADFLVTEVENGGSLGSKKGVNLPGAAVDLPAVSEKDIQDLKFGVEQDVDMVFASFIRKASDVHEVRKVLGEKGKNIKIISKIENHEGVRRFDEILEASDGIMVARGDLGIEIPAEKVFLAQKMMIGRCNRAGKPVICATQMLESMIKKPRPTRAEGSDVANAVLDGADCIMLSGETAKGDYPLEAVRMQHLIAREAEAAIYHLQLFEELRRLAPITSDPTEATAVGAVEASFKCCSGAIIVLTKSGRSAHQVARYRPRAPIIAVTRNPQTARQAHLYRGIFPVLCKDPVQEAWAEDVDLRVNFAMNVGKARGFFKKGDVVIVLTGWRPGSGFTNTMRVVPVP
Procedure, shortened: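 Enzyme was run at intermediate activity so both inhibitors and activators could be detected. ATP formed from ADP and PEP by 0.1 nM human PKM2 during a 1 h room-temperature incubation was quantified by coupled luciferase luminescence.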

[16] = biological target: Alpha-galactosidase A (Homo sapiens) (UniProt P06280); test: Counterscreen for Glucocerebrosidase Inhibitors: qHTS Assay for Human alpha-Galactosidase at pH 4.5 (AID 992); further: 0% is about no effect
Chain of Alpha-galactosidase A (Homo sapiens) (P06280 whole entry, looked up): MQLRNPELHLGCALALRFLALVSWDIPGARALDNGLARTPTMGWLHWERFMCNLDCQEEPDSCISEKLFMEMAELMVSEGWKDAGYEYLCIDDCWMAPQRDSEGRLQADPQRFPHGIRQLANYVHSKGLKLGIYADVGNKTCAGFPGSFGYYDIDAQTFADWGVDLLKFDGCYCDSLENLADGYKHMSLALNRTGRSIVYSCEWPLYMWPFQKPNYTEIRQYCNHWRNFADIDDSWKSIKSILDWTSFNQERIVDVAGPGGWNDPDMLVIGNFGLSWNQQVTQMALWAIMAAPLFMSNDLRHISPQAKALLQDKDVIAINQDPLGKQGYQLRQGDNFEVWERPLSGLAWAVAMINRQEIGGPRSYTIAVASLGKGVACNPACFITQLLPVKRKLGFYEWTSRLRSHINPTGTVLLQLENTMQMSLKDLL
Procedure, shortened: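 Read-out is 4-methylumbelliferone fluorescence (365 nm excitation, 440 nm emission) after a pH 10 NaOH/glycine stop. Reactions held 2 nM enzyme and 80 uM substrate at pH 4.5 for 20 min at room temperature.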

[17] = biological target: alpha-glucosidase (Oryza sativa, rice) (UniProt Q653V4); test: Counterscreen for Glucocerebrosidase Inhibitors: qHTS Assay for Rice alpha-Glucosidase at pH 5.0 (AID 997);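 further: 0% = full activity with enzyme and -100% = basal without enzyme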
Procedure, shortened: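 Rice alpha-glucosidase (4 nM final) with 400 uM 4-methylumbelliferyl-alpha-D-glucopyranoside in citrate buffer pH 5.0, 20 min at room temperature, stopped at pH 10; fluorescence 365/440 nm, compounds 0.7 nM–77 uM, AC50 from Hill fits.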

[18] = biological target: Muscarinic acetylcholine receptor M1 (Rattus norvegicus) (UniProt P08482); test: qHTS Assay for Antagonists of Acetylcholine Muscarinic M1 Receptor: Kinetic Measurement of Intracellular Calcium Response (AID 943);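 further: Fluo-4 calcium signal as peak divided by basal fluorescence over 4 min; nearly all actives have a fitted effect of over 75% in size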
Chain of Muscarinic acetylcholine receptor M1 (Rattus norvegicus) (P08482 whole entry, looked up): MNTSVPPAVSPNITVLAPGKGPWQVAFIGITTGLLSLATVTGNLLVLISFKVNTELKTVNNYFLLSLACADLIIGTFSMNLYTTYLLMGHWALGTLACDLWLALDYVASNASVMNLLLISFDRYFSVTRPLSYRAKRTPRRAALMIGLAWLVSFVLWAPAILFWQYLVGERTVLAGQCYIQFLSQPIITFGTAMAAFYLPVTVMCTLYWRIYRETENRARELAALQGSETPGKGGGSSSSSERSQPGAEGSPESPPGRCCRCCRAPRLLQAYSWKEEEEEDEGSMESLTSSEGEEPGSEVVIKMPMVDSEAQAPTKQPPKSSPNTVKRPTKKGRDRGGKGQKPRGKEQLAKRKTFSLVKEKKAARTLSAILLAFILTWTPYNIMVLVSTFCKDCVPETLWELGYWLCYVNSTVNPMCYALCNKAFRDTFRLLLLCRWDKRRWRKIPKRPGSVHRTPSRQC
Procedure, shortened: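 CHO cells stably expressing rat M1 were loaded with no-wash Fluo-4 dye for 1 h at 37C, pre-incubated 10 min with compound, then challenged with EC80 carbachol (100 nM final); kinetic calcium read 4 min, peak/basal ratio.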

[19] = biological target: Muscarinic acetylcholine receptor M1 (Rattus norvegicus) (UniProt P08482); test: qHTS Assay for Antagonists of Acetylcholine Muscarinic M1 Receptor: Measurement of IP-One Response (AID 944); further: nearly all actives have a fitted effect of over 75% in size
Procedure, shortened: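 CHO cells expressing rat M1 receptor, recovered overnight, were pre-incubated 10 min with compound, then stimulated 30 min with carbachol at EC80 (200 nM) in LiCl-containing buffer, pH 7.4. IP1 accumulation was read by HTRF (620/665 nm).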

[20] = biological target: Cytochrome P450 2C19 (Homo sapiens) (UniProt P33261); test: qHTS Assay for Inhibitors and Substrates of Cytochrome P450 2C19 (AID 899); further: on the % scale 0 is the no-effect control and ±100 the full control effect; nearly all actives have a fitted effect of over 60% in size
Procedure, shortened: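 NADPH-dependent conversion of Luciferin-H EGE (10uM, at KM) by 5nM enzyme in 50mM KPO4, 60 min at 37C following 10 min compound preincubation. Stopped with luciferin detection buffer; luminescence read after 20 min.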

C[C@@H]1C[C@H]2[C@H]3C[C@@H](F)C4=CC(=O)C=C[C@]4(C)[C@@]3(Cl)[C@@H](O)C[C@@]2(C)[C@@H]1C(=O)COC(=O)C(C)(C)C
inactive: activity change, negative = inhibition [1] -11.4% [at 17.2 µM] | Potency [2] | activity change, negative = inhibition [3] -26.1% [at 17.2 µM] | activity, negative = inhibition [4] -9.29% [at 17.2 µM] | Potency [5] | Potency [6] | Potency [7]

CC[C@@H]1CN2CCc3cc(OC)c(OC)cc3[C@H]2C[C@@H]1C[C@H]1NCCc2cc(OC)c(OC)cc21
active: activity change, negative = inhibition [1] -115% [at 17.2 µM] | activity change, negative = inhibition [3] -120% [at 17.2 µM] | activity, negative = inhibition [4] -94.8% [at 17.2 µM]
inactive: Potency [2] | Potency [8] > 20.6 µM and > 46 µM | Potency [9] > 20.6 µM and > 46 µM | Potency [10] | Potency [11]

C[C@@H]1C(=O)N(C)C(=O)c2nc[nH]c21
inactive: activity change, negative = inhibition [1] -6.31% [at 38 µM] | Potency [2] | activity change, negative = inhibition [3] -19.2% [at 38 µM] | activity, negative = inhibition [4] 15% [at 38 µM] | Potency [8] > 46 µM | Potency [9] > 46 µM | Potency [6] | outcome [12] | outcome [13] | outcome [14] | outcome [15] | outcome [16] | Potency [17]

C[C@@]12C=CC(=O)C=C1CC[C@@H]1C2=CC[C@]2(C)[C@@H]1CC[C@H]2C(=O)CN1CCN(c2cc(N3CCCC3)nc(N3CCCC3)n2)CC1
active: Potency [2] 12.6 µM
inactive: activity change, negative = inhibition [1] 13.8% [at 38 µM] | activity change, negative = inhibition [3] -21.1% [at 38 µM] | activity, negative = inhibition [4] 9.08% [at 38 µM] | Potency [9] > 46 µM | Potency [6] | outcome [13] | outcome [14] | outcome [15] | outcome [16] | Potency [17]

O=C(O)/C=C\[C@H](O)c1ccc(Cl)cc1
inactive: activity change, negative = inhibition [1] 1.29% [at 38 µM] | Potency [2] | activity change, negative = inhibition [3] 8.91% [at 38 µM] | activity, negative = inhibition [4] -1.2% [at 38 µM] | Potency [9] > 46 µM | Potency [5] | outcome [12] | outcome [13] | Potency [18] | outcome [14] | outcome [15] | outcome [16] | Potency [17]

CC[C@@H]1CN2CCc3cc(OC)c(OC)cc3[C@H]2C[C@@H]1C[C@@H]1NCCc2cc(OC)c(OC)cc21
inactive: Potency [2] | Potency [8] > 46 µM | Potency [9] > 46 µM | Potency [19] | outcome [14] | outcome [15] | outcome [16] | Potency [17]
active: activity change, negative = inhibition [1] -110% [at 38 µM] | activity change, negative = inhibition [3] -112% [at 38 µM] | activity, negative = inhibition [4] -52.6% [at 38 µM]

CCc1cccc2c3c([nH]c12)[C@](CC)(CC(=O)O)OCC3
inactive: activity change, negative = inhibition [1] 6.07% [at 38 µM] | Potency [2] | activity change, negative = inhibition [3] -5.71% [at 38 µM] | Potency [5] | Potency [6] | Potency [11] | Potency [20]

Cc1ccc(SCN2CCCCC2)cc1 (tested in a mixture with another compound)
inactive: activity change, negative = inhibition [1] -5.94% | activity change, negative = inhibition [3] 16.7% | Potency [8] > 46 µM | Potency [9] > 9.22 µM | Potency [5] | Potency [6]
active: Potency [2] 3.98 µM

CC(C)C12CC[C@@]3(CC[C@H]4[C@@](C)(CCC[C@]4(C)C(=O)O)[C@@H]3C1)[C@@H](CN)C2
inactive: activity change, negative = inhibition [1] -3.83% | Potency [2] | activity, negative = inhibition [4] 1.18% | Potency [8] > 46 µM | Potency [9] > 9.22 µM | Potency [5] | Potency [6]

CC[C@H](C)[C@@H]1O[C@]2(CC[C@@H]1C)C[C@H]1C[C@H](CC=C(C)[C@@H](O[C@H]3C[C@H](OC)[C@H](O[C@H]4C[C@H](OC)[C@H](O)[C@H](C)O4)[C@H](C)O3)[C@@H](C)C=CC=C3CO[C@@H]4[C@@H](O)C(C)=C[C@H](C(=O)O1)[C@@]34O)O2
inactive: activity change, negative = inhibition [1] -14% [at 38 µM] | Potency [2] | activity change, negative = inhibition [3] -10.6% [at 38 µM] | Potency [8] > 46 µM | Potency [9] > 46 µM | Potency [6] | Potency [7] | outcome [14] | outcome [15] | outcome [16] | Potency [17]

CCCC[S@@](=N)(=O)CC[C@@H](N)C(=O)O
inactive: activity change, negative = inhibition [1] 3.63% [at 38 µM] and -2.23% [at 38 µM] | Potency [2] | activity change, negative = inhibition [3] -1.5% [at 38 µM] and 5.43% [at 38 µM] | Potency [8] > 46 µM | Potency [9] > 46 µM | Potency [5] | Potency [6] | Potency [11] | outcome [13] | Potency [18] | Potency [19] | outcome [14] | outcome [15] | outcome [16] | Potency [17]
